Compounds without any hit were thinned out: in the full panel of roughly 79,000, 15% have a hit. Cut-off read from the data, not from the text of the source: active = growth inhibition above about 70%; inactive = the rest.
What was measured:
[1] = NCI Yeast Anticancer Drug Screen. Data for the rad50 strain (AID 155);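 note: 0% = growth of vehicle-only cultures of the same strain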; conditions: S. cerevisiae rad50 strain growth inhibition, active compounds read high; at 50.0 µM unless noted
Procedure, shortened: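 Yeast carrying a defined DNA repair defect were exposed to test compounds, and growth was compared with vehicle-treated controls to give percent inhibition.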

[2] = NCI Yeast Anticancer Drug Screen. Data for the mec2-1 strain (AID 157); conditions: S. cerevisiae mec2-1 strain, active compounds read high; at 50.0 µM unless noted
Procedure, shortened: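 Yeast mec2-1 mutant treated with compound. Readout: growth inhibition vs vehicle controls.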

[3] = NCI Yeast Anticancer Drug Screen. Data for the sgs1 mgt1 strain (AID 161);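 note: 0% = growth of cultures given vehicle only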; conditions: S. cerevisiae sgs1 mgt1 strain, active compounds read high; at 50.0 µM unless noted
Procedure, shortened: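 Read-out: growth inhibition vs vehicle controls. Cells: mutant yeast strain deficient in DNA damage repair.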

[4] = NCI Yeast Anticancer Drug Screen. Data for the cln2 rad14 strain (AID 165);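 note: 0% = growth equal to vehicle treated cultures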; conditions: S. cerevisiae cln2 rad14 strain, active compounds read high; at 50.0 µM unless noted
Procedure, shortened: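 cln2 rad14 yeast strain; compound exposure; growth inhibition read vs vehicle controls.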

[5] = NCI Yeast Anticancer Drug Screen. Data for the bub3 strain (AID 167); conditions: S. cerevisiae bub3 mutant strain, active compounds read high; at 50.0 µM unless noted
Procedure, shortened: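 Compounds were applied to a genetically altered yeast strain carrying a cell-cycle control defect. Growth inhibition was scored against vehicle-treated controls.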

[6] = NCI Yeast Anticancer Drug Screen. Data for the mlh1 rad18 strain (AID 175); conditions: S. cerevisiae mlh1 rad18 strain growth inhibition, active compounds read high; at 50.0 µM unless noted
Procedure, shortened: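 Yeast w/ defined DNA-repair lesions; compound exposure; growth vs vehicle controls → % inhibition.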

Measured: growth inhibition

COC(=O)c1cc(-c2ccc(N)cc2)n2c(N)nnc2n1
inactive: [1] 15% | [2] 23.4% | [3] 25.8% | [4] -1.55% | [5] 2.45% | [6] 18.6%

NNC(=O)C(c1ccccc1)c1ccccc1
inactive: [1] 6.4% | [2] -8.95% | [3] -18.8% | [4] 3% | [5] -28.9% | [6] -0.25%

N#CCCC1(CCC#N)CCCC(CCC#N)(CCC#N)C1=O
inactive: [1] 2% | [2] 7.6% | [3] 2.15% | [4] -51.5% | [5] 16.8% | [6] 11.2%

Cc1c(Cl)cccc1NC(=O)CCl
inactive: [1] 7.95% | [2] 32.1% | [3] 28.2% | [4] 5.75% | [5] -3.85% | [6] 16.2%

CC1(C)SC=C2C1=CSC2(C)C
inactive: [1] 0.2% | [2] 2.1% | [3] -6.35% | [4] -26.2% | [5] 4.6% | [6] -3.65%

O=c1[nH]c(=O)c2nc3c(=O)[nH]c(=O)[nH]c3nc2[nH]1
inactive: [1] -14.2% | [2] -21.1% | [3] 0.95% | [4] -5.95% | [5] 2.65% | [6] -27.1%

CC(C)N=C(N)N=C(N)N
inactive: [1] 30.9% | [2] 13.5% | [3] 3.85% | [4] 3.9% | [5] 30.2% | [6] -3.2%

Nc1nc(Cl)cc(NCCCCCCCCNc2cc(Cl)nc(N)n2)n1
inactive: [1] -2.3% | [2] -1.65% | [3] -7.35% | [4] -7.8% | [5] -3.95% | [6] -3.55%

C/C(CC(=O)Nc1cc(C)ccc1C)=N\NC(=O)c1ccncc1
inactive: [1] 11.8% | [2] -0.4% | [3] 10.7% | [4] 22.7% | [5] -0.75% | [6] 1.15%

CC(C)N1CCN(c2ccncc2S(=O)(=O)N2CCCC2)CC1
inactive: [1] 2.7% | [2] 4.8% | [3] -4.65% | [4] -33.9% | [5] 1.35% | [6] 8.4%

O=C(O)CCC(=O)CCC(=O)O
inactive: [1] 13.7% | [2] -8.85% | [3] 3.6% | [4] 2% | [5] -14.6% | [6] 7.2%

CC1(CCC(=O)O)C(=O)C(=O)CC2C1CCC1(C)C(O)CCC21 (configuration not stated)
inactive: [1] -9.5% | [2] -0.6% | [3] -7.25% | [4] 0.15% | [5] -4.1% | [6] -17.4%

C[N+]12CCCCC1C(CN1C(=O)c3ccccc3C1=O)CCC2 (configuration not stated)
inactive: [1] 0.65% | [2] -6.05% | [3] 35.7% | [4] 10.9% | [5] 28.8% | [6] -40%

O=C1C(CN2CCCC2)CCCC1CN1CCCC1 (configuration not stated)
inactive: [1] -3.2% | [2] -29.4% | [3] -40.1% | [4] 2.15% | [5] 7.3% | [6] -10.1%

CC(=O)c1cccc(OC(=O)Nc2ccccc2)c1
inactive: [1] 6.45% | [2] -10.2% | [3] 2.5% | [4] 4.3% | [5] -1.45% | [6] 22.4%

CCCCCCCCCCCCCCCCCCCCCCCCCCBr
inactive: [1] 0.85% | [2] 0.8% | [3] 9.7% | [4] -9.95% | [5] 10.4% | [6] 11.7%

Cc1c(Cl)cccc1C(=O)O
inactive: [1] -3.15% | [2] 10.7% | [3] 3.65% | [4] -3.15% | [5] -10% | [6] 27.6%

c1ccc2nc3c(cc2c1)c1c(c2ccccc23)CCCC1
inactive: [1] 11.2% | [2] -10.5% | [3] 20.4% | [4] -25.4% | [5] -14.6% | [6] 22.9%

CC(=O)CC(=O)Nc1ccc2ccccc2c1
inactive: [1] -1.9% | [2] -12% | [3] -8.3% | [4] -36.4% | [5] -37.9% | [6] -14.6%

CC(=O)Nc1nnn(C)n1
inactive: [1] -4.65% | [2] -5.55% | [3] 0.8% | [4] -39.5% | [5] 9.1% | [6] -3.45%

Cc1noc(NC(=O)Nc2ccccc2F)c1C#N
inactive: [1] -24.3% | [2] -10.4% | [3] -33.1% | [4] 26.9% | [5] -15.9% | [6] -2.25%

CN(C)CCCC(=O)O
inactive: [1] -13.3% | [2] -45.4% | [3] -14.1% | [4] 2.8% | [5] -31.9% | [6] -0.35%

Cn1c2ccccc2c2c3c(ccc21)C(=O)N(c1ccccc1)C3=O
inactive: [1] 11.7% | [2] -4.7% | [3] 12.9% | [4] -3.5% | [5] 12.4% | [6] 2.95%

Nc1ccc(S(=O)[O-])cc1.Nc1ccc(S(=O)[O-])cc1.[Zn+2]
inactive: [1] -19.2% | [2] -19.9% | [3] -6.15% | [4] -26.5% | [5] 1% | [6] -15.6%

CC1C(=O)N(c2ccccc2)NC12CCCc1ccccc12 (configuration not stated)
inactive: [1] -15.2% | [2] -7.3% | [3] -34.8% | [4] 16.6% | [5] 25.1% | [6] 27.6%

CC[N+](CC)(CC)CCOc1nc(OCC[N+](CC)(CC)CC)nc(OCC[N+](CC)(CC)CC)n1
inactive: [1] 11.8% | [2] 11% | [3] 10.3% | [4] 9.1% | [5] 17.1% | [6] 35%

O=C(O)c1ccc(P(=O)(O)O)cc1[N+](=O)[O-]
inactive: [1] 26.4% | [2] 9.65% | [3] -9.45% | [4] 1.75% | [5] 4.25% | [6] -7%

CC1=CSC2=NCCCCN12
inactive: [1] -9.5% | [2] 2.3% | [3] 13.3% | [4] 8.55% | [5] 18.2% | [6] 16.1%

C[C@H]1/C(=C/C(=O)OCCN(C)C)CC[C@H]2[C@H]1C(=O)C[C@H]1C(C)(C)[C@@H](O)CC[C@]21C
inactive: [1] 1.2% | [2] -1.75% | [3] -0.55% | [4] 13.8% | [5] 15.9% | [6] -34.1%

O=C(O)C1=Cc2ccccc2OC1
inactive: [1] 2.7% | [2] -19.9% | [3] -5.55% | [4] -27.2% | [5] -28.6% | [6] -4.7%

COc1ccc(C2c3c(ccc4ccccc34)Oc3ccc4ccccc4c32)cc1
inactive: [1] -8.05% | [2] -23.6% | [3] 7.5% | [4] 6.85% | [5] 2.85% | [6] -8.45%

CCOc1cc(/C=N/NC(=O)c2ccccc2NC(=O)c2ccccc2Cl)ccc1O
inactive: [1] 11.3% | [2] -1.9% | [3] -7.05% | [4] -1.8% | [5] 3.05% | [6] -9.3%

CC1(C)SCc2nc3ccccc3n21
inactive: [1] -9.75% | [2] -34.9% | [3] 12.2% | [4] 21.9% | [5] 19.1% | [6] 6.3%

CC(C)(O)C[N+](=O)[O-]
inactive: [1] 5.85% | [2] -1.8% | [3] 0.85% | [4] -7.7% | [5] 0% | [6] 3.05%

ClCCCSSCCCCl
inactive: [1] 24.1% | [2] 21.2% | [3] 20.4% | [4] -7.95% | [5] 14.4% | [6] 3.85%

O=C1c2ccccc2C(=O)N1c1ccc(OCCN2CCCCC2)cc1
inactive: [1] 11.8% | [2] -1.7% | [3] 7.45% | [4] 37.5% | [5] -2.05% | [6] 18.4%

Cc1cc(N)ccc1-c1cc(C)c(N)c(C)c1C
inactive: [1] -39.4% | [2] -21.9% | [3] -7.8% | [4] 13.2% | [5] -18.7% | [6] -15.1%

C[C@]12CCC(=O)C=C1CC[C@@H]1[C@@H]2C(=O)C[C@]2(C)/C(=C\C(=O)O)CC[C@@H]12
inactive: [1] -1% | [2] -19.1% | [3] 5.7% | [4] -48.1% | [5] -4.5% | [6] 2.55%

O=C(O)C(C(=O)N(c1ccccc1)c1ccccc1)c1ccccc1 (configuration not stated)
inactive: [1] 9.8% | [2] -1.05% | [3] 21.5% | [4] -51.9% | [5] 18.7% | [6] 9.75%

COc1ccc(C2NC3=C(CCCC3)N2)cc1
inactive: [1] 26.4% | [2] 4.45% | [3] -13.9% | [4] 8.3% | [5] -3.9% | [6] 32.9%

COc1ccc2nc3cc([N+](=O)[O-])ccc3c(NCCCN(CCO)CCO)c2c1
inactive: [1] -6.7% | [2] -1.75% | [3] 6.9% | [4] 1.75% | [5] 7.75% | [6] 2.6%

C#CCN(N=O)C(=O)NCCCCC(NC(=O)OCc1ccccc1)C(=O)OCc1ccccc1 (configuration not stated)
inactive: [1] -6.65% | [2] -8.15% | [3] -26.6% | [4] -4.5% | [5] 10.3% | [6] -24.9%

Reference: PubChem BioAssay (NCI)
